Data as given in PubChem BioAssay (Tox21).
Records with an inconclusive call do not appear. Calls of active or inactive are those of the source. Unless noted, calls come from the whole dose curve; as a rule, active = well fitted curve in the direction sought with a large enough effect in the repeat runs; inconclusive = weak or mixed curves; inactive = no such curve, though single readings can be large; an effect the other way counts as inactive or inconclusive.

Legend:
[1] = qHTS assay to test for compound auto fluorescence at 535 nm (green) in HEK293 cells (AID 720680)
[2] = qHTS assay to test for compound auto fluorescence at 460 nm (blue) in HEK293 cell free culture (AID 720681)
Summary of the method: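 Compounds were added to cell-free DMEM with 10% FBS and fluorescence read directly. The blue channel used 405 nm excitation and 460 nm emission, with triamterene as the reference fluorophore.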

[3] = qHTS assay to test for compound auto fluorescence at 535 nm (green) in HEK293 cell free culture (AID 720682)
Summary of the method: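 Green-label autofluorescence (485 nm excitation, 535 nm emission) measured on compound added to cell-free culture medium (DMEM, 10% FBS). Output is expressed relative to fluorescein.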

[4] = qHTS assay to test for compound auto fluorescence at 590 nm (red) in HEK293 cell free culture (AID 720683)
Summary of the method: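 Cell-free wells of DMEM with 10% FBS received compound, and intrinsic fluorescence was read at excitation/emission 540/590 nm. Values expressed as equivalence to Rose Bengal sodium.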

[5] = qHTS assay to test for compound auto fluorescence at 460 nm (blue) in HepG2 cell free culture (AID 720685)
Summary of the method: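 Cell-free plates of MEM plus 10% FBS received 23 nL compound or DMSO vehicle; blue-channel (405/460 nm) intensity scored against triamterene as reference fluorophore.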

[6] = qHTS assay to test for compound auto fluorescence at 535 nm (green) in HepG2 cell free culture (AID 720686)
[7] = qHTS assay to identify small molecule antagonists of the glucocorticoid receptor (GR) signaling pathway - cell viability counter screen (AID 720693); note: nearly all actives have a fitted effect of over 55% in size
[8] = qHTS assay for identifying genotoxic compounds that show differential cytotoxicity against isogenic chicken DT40 cell lines with known DNA damage response pathways - wild type cell line (AID 743012); note: nearly all actives have a fitted effect of over 60% in size; note: potency is the fitted concentration of half-maximal effect
Summary of the method: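 Viability of DNA repair-proficient chicken DT40 cells was assessed by CellTiter-Glo luminescence following 40 h compound exposure at 37 C/5% CO2.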

[9] = qHTS assay for identifying genotoxic compounds that show differential cytotoxicity against isogenic chicken DT40 cell lines with known DNA damage response pathways - Rev3 mutant cell line (AID 743014); note: nearly all actives have a fitted effect of over 55% in size; note: potency is the fitted concentration of half-maximal effect
[10] = qHTS assay for identifying genotoxic compounds that show differential cytotoxicity against isogenic chicken DT40 cell lines with known DNA damage response pathways - Rad54/Ku70 mutant cell line (AID 743015); note: nearly all actives have a fitted effect of over 60% in size; note: potency is the fitted concentration of half-maximal effect
[11] = qHTS assay to identify small molecule antagonists of the androgen receptor (AR) signaling pathway - cell viability counter screen (AID 743033; note: nearly all actives have a fitted effect of over 45% in size)
[12] = qHTS assay to identify small molecule antagonists of the androgen receptor (AR) signaling pathway using the MDA cell line - cell viability counter screen (AID 743041; note: nearly all actives have a fitted effect of over 45% in size; note: potency is the fitted concentration of half-maximal effect)
Summary of the method: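 Cytotoxicity counter screen: MDA-kb2 AR-luc cells, compound + R1881, 16 h, 37C, 0% CO2; CellTiter-Fluor added at 15.5 h, fluorescence read after 30 min.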

[13] = qHTS assay to test for compound auto fluorescence at 460 nm (blue) in HepG2 cells (AID 720687)
Summary of the method: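 HepG2 cells in MEM with 10% FBS, attached overnight at 37 C, were exposed to compound or DMSO for 1 hr at 37 C, 5% CO2. Blue fluorescence was read at 405/460 nm, with triamterene as reference fluorophore.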

[14] = target: Glucocorticoid receptor (Homo sapiens) (UniProt P04150); assay: qHTS assay to identify small molecule agonists of the glucocorticoid receptor (GR) signaling pathway (AID 720691; active = well fitted activation curve with a large enough effect in the signal ratio in the repeat runs, not every such curve was filed as active; the % refers to the signal ratio)
Sequence of Glucocorticoid receptor (Homo sapiens) (P04150 whole entry, looked up): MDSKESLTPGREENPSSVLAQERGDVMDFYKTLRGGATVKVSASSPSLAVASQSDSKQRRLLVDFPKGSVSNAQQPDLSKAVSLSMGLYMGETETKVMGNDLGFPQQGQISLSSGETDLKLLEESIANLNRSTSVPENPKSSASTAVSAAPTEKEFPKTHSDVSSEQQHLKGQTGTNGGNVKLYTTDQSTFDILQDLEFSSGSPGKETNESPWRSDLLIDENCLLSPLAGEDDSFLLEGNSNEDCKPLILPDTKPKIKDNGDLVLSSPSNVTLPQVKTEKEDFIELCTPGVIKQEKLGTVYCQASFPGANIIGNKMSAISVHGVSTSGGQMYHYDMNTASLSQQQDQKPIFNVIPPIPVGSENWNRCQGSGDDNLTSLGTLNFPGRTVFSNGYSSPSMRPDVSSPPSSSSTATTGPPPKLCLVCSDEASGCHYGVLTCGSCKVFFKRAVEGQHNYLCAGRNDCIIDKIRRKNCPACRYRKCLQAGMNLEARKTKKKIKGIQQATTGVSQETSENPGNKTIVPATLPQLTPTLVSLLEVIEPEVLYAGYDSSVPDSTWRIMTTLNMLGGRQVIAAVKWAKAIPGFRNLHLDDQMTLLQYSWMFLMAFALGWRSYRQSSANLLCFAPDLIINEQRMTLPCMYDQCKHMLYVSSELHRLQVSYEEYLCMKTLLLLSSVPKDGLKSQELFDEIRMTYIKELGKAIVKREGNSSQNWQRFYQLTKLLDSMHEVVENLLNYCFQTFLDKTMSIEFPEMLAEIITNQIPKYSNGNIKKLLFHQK
Summary of the method: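 Compounds in DMSO, alongside positive controls, were added to GR-bla HeLa reporter cells and incubated 18 h at 37 C; GRE-driven beta-lactamase was detected by fluorescence after 2 h with FRET substrate at room temperature.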

[15] = target: Androgen receptor (Homo sapiens) (UniProt P10275); assay: qHTS assay to identify small molecule antagonists of the androgen receptor (AR) signaling pathway (AID 743035; active = well fitted inhibition curve with a large enough effect in the signal ratio in the repeat runs, not every such curve was filed as active; the % refers to the signal ratio; note: potency is the fitted concentration of half-maximal effect)
Sequence of Androgen receptor (Homo sapiens) (P10275 whole entry, looked up): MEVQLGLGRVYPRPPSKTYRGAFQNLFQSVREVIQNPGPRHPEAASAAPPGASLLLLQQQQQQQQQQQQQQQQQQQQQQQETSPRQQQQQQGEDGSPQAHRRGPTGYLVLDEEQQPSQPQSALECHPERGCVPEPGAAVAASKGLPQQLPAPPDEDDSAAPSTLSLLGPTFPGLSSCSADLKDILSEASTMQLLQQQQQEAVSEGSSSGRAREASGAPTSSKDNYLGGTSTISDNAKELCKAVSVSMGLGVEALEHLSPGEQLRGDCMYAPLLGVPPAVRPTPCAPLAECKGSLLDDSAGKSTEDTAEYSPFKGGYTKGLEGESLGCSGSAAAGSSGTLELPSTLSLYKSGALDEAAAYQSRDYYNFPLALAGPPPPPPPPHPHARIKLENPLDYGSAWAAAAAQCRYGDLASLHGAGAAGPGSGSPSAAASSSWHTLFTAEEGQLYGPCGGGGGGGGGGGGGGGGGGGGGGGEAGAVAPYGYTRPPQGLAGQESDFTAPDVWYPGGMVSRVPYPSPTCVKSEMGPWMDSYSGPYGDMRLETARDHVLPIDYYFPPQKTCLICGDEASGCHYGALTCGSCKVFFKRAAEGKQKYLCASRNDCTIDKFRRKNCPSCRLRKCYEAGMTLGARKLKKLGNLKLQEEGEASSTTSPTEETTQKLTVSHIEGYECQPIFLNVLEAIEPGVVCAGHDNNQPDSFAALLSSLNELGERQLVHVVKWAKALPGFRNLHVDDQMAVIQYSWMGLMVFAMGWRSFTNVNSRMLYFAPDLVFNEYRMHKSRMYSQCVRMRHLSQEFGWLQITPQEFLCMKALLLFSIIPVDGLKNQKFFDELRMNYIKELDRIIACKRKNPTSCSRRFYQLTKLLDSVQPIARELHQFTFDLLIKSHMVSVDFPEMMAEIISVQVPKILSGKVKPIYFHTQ
Summary of the method: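 Reporter HEK293 cells were exposed to compounds and R1881 overnight (16 h, 37C); beta-lactamase activity was then quantified by FRET fluorescence.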

[16] = target: Androgen receptor (Homo sapiens) (UniProt P10275); assay: qHTS assay to identify small molecule agonists of the androgen receptor (AR) signaling pathway (AID 743036; active = well fitted activation curve with a large enough effect in the signal ratio in the repeat runs, with a control signal flat, not every such curve was filed as active; the % refers to the signal ratio)
Summary of the method: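 AR-UAS-bla HEK293 cells, plated 4 h before dosing, were treated with compound for 16 h at 37C. beta-Lactamase reporter read after 2 h with LiveBLAzer B/G FRET substrate at room temperature.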

[17] = target: Androgen receptor (Homo sapiens) (UniProt P10275); assay: qHTS assay to identify small molecule agonists of the androgen receptor (AR) signaling pathway using the MDA cell line (AID 743040; note: nearly all actives have a fitted effect of over 20% in size)
Summary of the method: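 Luciferase read-out, ONE-Glo, 30 min RT. Cells: MDA-kb2 AR-luc, MMTV promoter with AR and GR response elements. Compound exposure 16 h, 37C, 0% CO2, after 5 h pre-incubation. qHTS agonist mode.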

[18] = target: Androgen receptor (Homo sapiens) (UniProt P10275); assay: qHTS assay to identify small molecule antagonists of the androgen receptor (AR) signaling pathway using the MDA cell line (AID 743042; note: nearly all actives have a fitted effect of over 55% in size; note: potency is the fitted concentration of half-maximal effect)
Summary of the method: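 MDA-kb2 breast carcinoma cells carrying MMTV-luciferase (AR/GR responsive) were co-treated with compounds and the agonist R1881 for 16 h at 37C. Inhibition read as ONE-Glo luminescence; CellTiter-Fluor fluorescence measured in parallel for cytotoxicity.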

[19] = qHTS assay to test for compound auto fluorescence at 590 nm (red) in HepG2 cell free culture (AID 720684)
Summary of the method: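 Rose Bengal sodium served as the reference for red signal. Test compounds were dispensed into serum-containing MEM (10% FBS) without cells, and plates were read at 540/590 nm.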

[20] = target: Glucocorticoid receptor (Homo sapiens) (UniProt P04150); assay: qHTS assay to identify small molecule antagonists of the glucocorticoid receptor (GR) signaling pathway (AID 720692; active = well fitted inhibition curve with a large enough effect in the signal ratio in the repeat runs, not every such curve was filed as active; the % refers to the signal ratio; note: potency is the fitted concentration of half-maximal effect)
Summary of the method: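 In a 1536-well cell format, compounds were added 4 h after seeding GR-bla HeLa cells, together with dexamethasone at 5 nM final; reporter activity was measured by FRET-substrate fluorescence following 18 h at 37 C.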

Measured: Potency

C=C1CCC2CC1C2(C)C (stereo not given)
not listed: [13] | [14] | [15] | [16] | [17] | [18] | [19] | [20]
inactive: all other assays above

O=C(/C=C/c1ccccc1)OCCc1ccccc1
not listed: [7] | [10] | [19] | [20]
inactive: all other assays above

CCOC(C)=O
not listed: [9] | [15] | [16] | [17] | [18] | [19] | [20]
inactive: all other assays above

Cc1cc(=O)c2c(O)c3c(O)cc(=O)c4c3c3c(cc(O)c1c23)C(C)(C)C=4O
active: [8] 0.944 µM | [9] 1.06 µM
inactive: [1] | [2] | [3] | [4] | [19] | [5] | [13] | [11] | [12]

CC(CN(C)C)C(C)(O)Cc1ccc(Cl)cc1 (stereo not given)
not listed: [9] | [10] | [19] | [20]
inactive: all other assays above

C=CC(=O)OCC1CC2CC1C1CCC(COC(=O)C=C)C21 (stereo not given)
inactive: [1] | [2] | [3] | [4] | [19] | [5] | [6]
active: [9] 24.3 µM | [10] 19.3 µM

CC(=O)Oc1ccc([N+](=O)[O-])cc1CCl
active: [8] 8.63 µM | [10] 3.86 µM | [12] 54.5 µM
inactive: [1] | [2] | [3] | [4] | [19] | [5] | [6] | [7] | [11]

CC1=Nc2ccc3ccccc3c2C1(C)C
inactive: [1] | [2] | [3] | [4] | [19] | [5] | [6] | [7] | [16] | [17] | [18]

CC(=O)OCC(=O)NCCCOc1cccc(CN2CCCCC2)c1
not listed: [10] | [14] | [19] | [20]
inactive: all other assays above

O=C(O)CCC(=O)C(=O)O
not listed: [7] | [15] | [16] | [17] | [18] | [19]
inactive: all other assays above

O=[N+]([O-])c1cc(C2CCCCC2)c(O)c([N+](=O)[O-])c1
active: [8] 17.2 µM | [9] 21.6 µM | [10] 19.3 µM | [15] 5.48 µM | [12] 30.5 µM | [18] 12.2 µM
not listed: [7] | [11] | [13] | [16] | [20]
inactive: all other assays above

CCCC(C(=O)OCCN(CC)CC)(c1ccccc1)c1ccccc1
active: [8] 8.41 µM | [9] 10.6 µM | [10] 18.8 µM
inactive: [1] | [2] | [3] | [4] | [5] | [6] | [13] | [14] | [7]

c1ccc2sc(SN(C3CCCCC3)C3CCCCC3)nc2c1
inactive: [1] | [2] | [3] | [4] | [5] | [6] | [13] | [8] | [11] | [12]

CCCCCCCCCI
not listed: [9] | [13] | [15] | [16] | [17] | [18] | [20]
inactive: all other assays above

O=[N+]([O-])c1ccc(Nc2ccc(Nc3ccccc3)c(S(=O)(=O)O)c2)c([N+](=O)[O-])c1
inactive: [1] | [2] | [3] | [4] | [19] | [5] | [6] | [14] | [8] | [11] | [12]

CCOC(=O)C1=C(C)NC(C)=C(C(=O)OC)C1c1cccc(Cl)c1Cl (stereo not given)
active: [20] 10.7 µM | [8] 23.7 µM
inactive: [1] | [2] | [3] | [4] | [19] | [6] | [14] | [7] | [11] | [12]

CN1CCCC(n2nc(Cc3ccc(Cl)cc3)c3ccccc3c2=O)CC1 (stereo not given)
active: [8] 11.9 µM
not listed: [9] | [10] | [12] | [15] | [16] | [17] | [18] | [19]
inactive: all other assays above
